Screening data: PubChem BioAssay, National Center for Advancing Translational Sciences (NCATS)
D3 ag: D3 dopamine receptor (human) agonism; D3R DiscoveRx beta-arrestin cells, luminescence, 90 min; max activation, %; hit rate 0.58% among 410,000; AID 652048; in the data active = max activation above about 30%; also: 0% is about no effect
Target sequence (P35462 whole entry, looked up): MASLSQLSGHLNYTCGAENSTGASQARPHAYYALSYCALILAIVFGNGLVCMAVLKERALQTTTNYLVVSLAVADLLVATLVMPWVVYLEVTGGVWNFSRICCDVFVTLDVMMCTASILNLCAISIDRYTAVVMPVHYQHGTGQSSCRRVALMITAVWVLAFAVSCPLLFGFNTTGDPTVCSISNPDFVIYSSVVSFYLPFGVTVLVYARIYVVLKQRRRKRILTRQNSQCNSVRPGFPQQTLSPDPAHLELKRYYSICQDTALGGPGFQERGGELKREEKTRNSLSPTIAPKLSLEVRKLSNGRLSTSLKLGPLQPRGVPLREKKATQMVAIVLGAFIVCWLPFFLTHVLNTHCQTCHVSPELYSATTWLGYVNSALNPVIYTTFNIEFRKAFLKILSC
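Agonist-mode cell screen: cells plated at 1500/well and incubated overnight at 37 °C, then exposed to library compounds for 90 min at 37 °C. Detection reagent was added for 30–60 min at room temperature, and luminescence was read.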
D3 antag: blocks the human D3 dopamine receptor | P35462 | D3R cells, DiscoveRx beta-arrestin luminescence, antagonist mode; hits give low values | max response, negative = inhibition, % | hit rate 2.5% among 360,000; in the data active = max response below about -50%; inconclusive = no clear call, values can overlap the other calls; also: % is scaled to controls: 0 for no effect and ±100 for the full control effect
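Cells expressing the human receptor were seeded at 1500 cells/well, incubated overnight at 37 degrees C in 5% CO2, then exposed to library compounds with dopamine controls for 90 minutes at 37 degrees C before luminescent detection.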
TRPML1 agonist: human mucolipin-1 channel agonism | Q9GZU1 | TRPML1-expressing cells, Ca2+ dye fluorescence, FDSS | activation, % (test concentration not listed) | hit rate 0.12% among 410,000 | AID 624414; in the data active = activation above about 50%; inconclusive = mostly about 30% to 49%; also: 0% is about no effect
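Tetracycline-induced TRPML1-DL cells are seeded and incubated overnight before loading with a no-wash Ca2+ dye and quencher. Agonist activity is taken from the 110 s fluorescence read following compound pin-transfer on an FDSS, before EC80 54-4 challenge.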
TRPML1 blocker: blocks the human TRPML1 channel. Q9GZU1. TRPML1-inducible cells, Ca2+ dye fluorescence, FDSS; hits give low values; inhibition of EC80 agonist-evoked calcium signal. activity change, negative = inhibition, % (no concentration beside the values). hit rate 0.02% among 390,000. AID 624415; in the data active = activity change below about -50%; inconclusive = between about -30% and that limit;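 also: stimulus is agonist 54-4 at its EC80 concentration; % is scaled to controls: 0 for no effect and ±100 for the full control effect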
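Calcium fluorescence in TRPML1-DL cells induced overnight with Tet: a 110 s read after compound pin addition, then a 110 s antagonist read after challenge with 54-4 at 4 uM final (EC80).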
An asterisk follows results filed as active. Rows were chosen to be rich in hits. Some 2.9% of all compounds tested hit in one or more screens of this group.

`O=S(=O)(Nc1ccc(-n2cccc2)cc1)c1ccc(Cl)cc1Cl` gave D3 ag -1, D3 antag -53*, TRPML1 agonist -1 and TRPML1 blocker 6.
CN1CCN(c2nc(-c3ccc(Cl)cc3)nc3ccccc23)CC1 was read as D3 ag -31, D3 antag -61*, TRPML1 agonist -1 and TRPML1 blocker 2.
Screening O=C(CCN1CCc2ccccc2C(c2ccccc2)C1)c1ccc2c(c1)OCCO2 (configuration not stated) returned D3 ag -16, D3 antag inconclusive, TRPML1 agonist 2 and TRPML1 blocker -5.
`Cc1ccc(S(=O)(=O)N(C)CCN(C)c2nc(-c3cccs3)nc3ccccc23)cc1` gave TRPML1 agonist 0.
Screening O=C(CSc1ccc2nnc(-c3ccncc3)n2n1)Nc1ccc2c(c1)OCO2 returned D3 ag -2, D3 antag 20, TRPML1 agonist -1 and TRPML1 blocker -3.
`Nc1ccc(/C=C/c2nc3ccccc3s2)cc1` gave TRPML1 agonist 0.
For O=C1C(NS(=O)(=O)c2ccc(Br)cc2)=C(N2CCCCC2)C(=O)c2ccccc21 the results were D3 ag -7, D3 antag -21, TRPML1 agonist 76* and TRPML1 blocker -19.
Screening Cc1ccc(C)c(Nc2nc(-c3ccccc3)c3cc(Br)ccc3n2)c1 returned D3 ag 19, TRPML1 agonist 2 and TRPML1 blocker -10.
Screening COc1cc(C(=O)OCCc2cc3ccccc3c(=O)o2)cc(OC)c1OC returned D3 ag 34*, D3 antag 63, TRPML1 agonist 2 and TRPML1 blocker 29.
Screening CNC(=O)COc1ccc(Cl)c2cccnc12 returned D3 ag 1, D3 antag -6, TRPML1 agonist 2 and TRPML1 blocker 1.
CC(=O)c1cc(-c2ccccc2)n(CCC(=O)Nc2cc(C)cc(C)c2)c1C was read as D3 ag -5, TRPML1 agonist 2 and TRPML1 blocker 38.
For CCOC(=O)[C@H](CCc1ccccc1)N[C@@H](C)C(=O)N(CC(=O)O)C1Cc2ccccc2C1 the results were D3 ag -29.
Screening OC(COc1cccc2ccccc12)CN1CCOCC1 (configuration not stated) returned D3 ag -10, D3 antag -18, TRPML1 agonist 1 and TRPML1 blocker 5.
`CC1CN(CCCOc2ccccc2[N+](=O)[O-])CC(C)O1` (configuration not stated) gave D3 ag -50, D3 antag -59*, TRPML1 agonist 1 and TRPML1 blocker -4.
For Cn1cc(CNCc2ccccc2OCC(O)CN2CCc3ccccc3C2)cn1 (configuration not stated) the results were D3 ag -17, D3 antag -71*, TRPML1 agonist -1 and TRPML1 blocker -13.
`C#CCOc1ccc(C2C(C(=O)OC)=C(C)NC3=C2C(=O)c2ccccc23)cc1OCC` (configuration not stated) gave D3 ag -8, TRPML1 agonist 1 and TRPML1 blocker -11.
Screening Cc1c(C(=O)Nc2cccc(C(F)(F)F)c2)oc2ccc(S(=O)(=O)N3CCOCC3)cc12 returned D3 ag 64*, D3 antag 6, TRPML1 agonist 1 and TRPML1 blocker -7.
For Cc1ccc(NC(=S)NNC(=S)Nc2ccc(C)cc2)cc1 the results were D3 ag 1, D3 antag 16, TRPML1 agonist 2 and TRPML1 blocker -2.
For c1ccc(-c2nc(N3CCCCCC3)c3ccccc3n2)nc1 the results were D3 ag -18, D3 antag -127*, TRPML1 agonist 3 and TRPML1 blocker 21.
Screening COc1ccccc1C(=O)N1CCC(N2CCN(c3ccccc3)CC2)CC1 returned D3 ag 53*, D3 antag -19, TRPML1 agonist 0 and TRPML1 blocker 1.
Screening Ic1ccc(N2CCN(Cc3c[nH]c4ncccc34)CC2)cc1 returned D3 ag -88, D3 antag -58*, TRPML1 agonist 1 and TRPML1 blocker 9.
`Oc1c(CN2CCN(c3ccccn3)CC2)cc(Cl)c2cccnc12` gave D3 ag -49, D3 antag -128*, TRPML1 agonist 0 and TRPML1 blocker -7.
For O=C(Nc1ccc(Br)cc1)c1cccc(C(=O)Nc2ccc(Br)cc2)c1 the results were D3 ag 7, TRPML1 agonist 1 and TRPML1 blocker 6.
O=Nc1c(O)n(Cc2ccc(Cl)cc2Cl)c2ccccc12 was read as D3 ag 1, D3 antag -92*, TRPML1 agonist 4 and TRPML1 blocker 4.
Screening O=C(O)COc1nn(Cc2ccccc2)c2ccccc12 returned D3 ag -15.
O=C(Nc1cccnc1)c1cc(-c2ccccc2O)on1 was read as D3 ag -2, D3 antag -19, TRPML1 agonist -1 and TRPML1 blocker 1.
Screening CC(=O)Nc1sc(/C(C#N)=C/c2ccc(Cl)c(Cl)c2)nc1-c1ccc(C)cc1 returned D3 ag 9, D3 antag 12, TRPML1 agonist 75* and TRPML1 blocker inconclusive.
For CCOc1ccccc1NC(=O)CN(c1cc(C)cc(C)c1)S(=O)(=O)c1c(C)nn(C)c1C the results were D3 ag -4, TRPML1 agonist 2 and TRPML1 blocker 15.
`O=C1c2cc(O)cc(O)c2C(=O)c2c1cc(O)c([C@@H](CO)CCO)c2O` gave D3 ag -21 and D3 antag -53*.
Screening COc1ccc(/C=N/NC(=O)c2cccc(OC(F)(F)C(F)F)c2)c(OC)c1OC returned D3 ag -8, D3 antag 3, TRPML1 agonist 2 and TRPML1 blocker -12.
Screening CCOC(=O)Cc1csc(NS(=O)(=O)c2ccc3c4c(cccc24)C(=O)N3CC)n1 returned D3 ag 0, D3 antag -66*, TRPML1 agonist 1 and TRPML1 blocker 4.
Screening Clc1cccc(/C=N/Nc2nc(Cl)nc3ccccc23)c1 returned D3 ag 0, D3 antag -60*, TRPML1 agonist 1 and TRPML1 blocker -2.
For CCOc1ccc(Nc2c(S(=O)(=O)c3ccc(C)cc3)cnc3ccccc23)cc1 the results were D3 ag -13, TRPML1 agonist 0 and TRPML1 blocker -22.
Cc1cc(C(=O)CCl)c(C)n1CCc1ccc(Cl)cc1 was read as D3 ag -17, D3 antag -69*, TRPML1 agonist 2 and TRPML1 blocker 20.
